A short description of assay [1]: qHTS RealTime-Glo MT Cell Viability Assay in HepG2 cells - 40 hour (AID 1224870). Further: nearly all actives have a fitted effect of over 50% in size. An outline of the steps:
(§1)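 HepG2 cells (600/well) mixed with RealTime-Glo MT reagent, settled 5 h at 37 C/5% CO2 before compound addition. Nonlytic NanoLuc luminescence from viable-cell prosubstrate reduction read repeatedly during 40 h treatment at 37 C.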
A general note: qHTS replaces the single test concentration by a dilution series.

A short description of assay [2]: A CellTox Green Cytotoxicity Assay to monitor cytotoxicity in HEK293 cells - 40 hour (AID 1224871). Further: nearly all actives have a fitted effect of over 45% in size. Further: potency means the concentration at half of the fitted maximal effect. A digest of the protocol: (§2)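 Tox21 screen in HEK293: membrane-impermeant cyanine dye fluoresces on binding dead-cell DNA; compound pinned 5 h post-seeding, plates held at 37 C, signal read repeatedly through 40 h.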
Assay [3] can be described thus: qHTS RealTime-Glo MT Cell Viability Assay in HEK293 cells - 16 hour (AID 1224872). Further: nearly all actives have a fitted effect of over 50% in size. Further: potency means the concentration at half of the fitted maximal effect. On activity change, negative = cytotoxicity: top concentration of the series differs between compounds. An outline of the steps:
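Cells + reagent dispensed (600 cells/well, HEK293) → 5 h at 37 C/5% CO2 → 23 nL compound in DMSO pinned → 40 h at 37 C → luminescence read at 0, 8, 16, 24, 32, 40 h.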

A short description of assay [4]: qHTS RealTime-Glo MT Cell Viability Assay in HepG2 cells - 8 hour (AID 1224873). Further: nearly all actives have a fitted effect of over 55% in size. An outline of the steps:
as §1

Assay [5] can be described thus: qHTS RealTime-Glo MT Cell Viability Assay in HEK293 cells - 40 hour (AID 1224874). Further: nearly all actives have a fitted effect of over 50% in size. Further: potency means the concentration at half of the fitted maximal effect. To be noted: RealTime-Glo luminescence; max response: hits give low values. An outline of the steps: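 HEK293 + NanoLuc + prosubstrate, 600 cells/well; 5 h, 37 C/5% CO2; compound 23 nL in DMSO by pintool; 37 C; luminescence read at 0, 8, 16, 24, 32 and 40 h time points.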
Assay [6] in a line: A CellTox Green Cytotoxicity Assay to monitor cytotoxicity in HEK293 cells - 24 hour (AID 1224875). Further: nearly all actives have a fitted effect of over 45% in size. Further: potency means the concentration at half of the fitted maximal effect. On activity change: series mostly up to about 77 µM. A digest of the protocol:
as §2

The nature of assay [7]: A CellTox Green Cytotoxicity Assay to monitor cytotoxicity in HepG2 cells - 16 hour (AID 1224876). Further: nearly all actives have a fitted effect of over 45% in size. Further: potency means the concentration at half of the fitted maximal effect. An outline of the steps: (§3)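 Measurements at 0, 8, 16, 24, 32 and 40 h of treatment captured CellTox Green fluorescence in HepG2 cells that had been co-plated with reagent and preincubated 5 h at 37 C/5% CO2.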
Assay [8] can be described thus: qHTS RealTime-Glo MT Cell Viability Assay in HepG2 cells - 32 hour (AID 1224877). Further: nearly all actives have a fitted effect of over 55% in size. A digest of the protocol: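 Real-time, nonlytic viability: 600 HepG2 cells/well mixed with NanoLuc enzyme plus prosubstrate; 5 h settle, compound (DMSO) added by pintool; luminescence monitored over 40 h at 37 C.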
Assay [9] can be described thus: A CellTox Green Cytotoxicity Assay to monitor cytotoxicity in HepG2 cells - 24 hour (AID 1224878). Further: nearly all actives have a fitted effect of over 45% in size. Further: potency means the concentration at half of the fitted maximal effect. An outline of the steps:
as §3

A short description of assay [10]: A CellTox Green Cytotoxicity Assay to monitor cytotoxicity in HepG2 cells - 40 hour (AID 1224879). Further: nearly all actives have a fitted effect of over 40% in size. Further: potency means the concentration at half of the fitted maximal effect. An outline of the steps:
as §3

Experimental findings from PubChem BioAssay (Tox21) are described below.

Each structure is given as a SMILES string. Results filed as inconclusive are left out. Unmarked numbers belong to inactive results. Activity calls are given as the source filed them. The call rests on the fitted dose curve; in most records, active means well fitted curve in the direction sought with a large enough effect in the repeat runs; inconclusive means weak or mixed curves; inactive means no such curve, though single readings can be large; an effect the other way counts as inactive or inconclusive.
On the % scale 0 is the no-effect control and ±100 the full control effect.

Turning to `O=C1C=CCCC1`, the Potency entry in assay [1], in [2], in [3], in [6], in assay [7] and in assay [8] was “inactive” each time. The Potency entry in assay [9] and in assay [10] was “inactive” throughout. Also, the outcome in assay [4] was inactive. For the same compound, in assay [5], the max response is -0.315%.
`CC(C)CCCCCOC(=O)CS`: the Potency result in assay [1], in [2], in [3], in assay [6], in assay [7] and in assay [8] was “inactive” throughout. Also, the Potency result in [9] and in assay [10] was “inactive” throughout. In assay [4], the compound was called inactive. In addition, the max response in [5] is 4.02%.
For `CCCCCCCCCC(C)C=O` (stereo not given), the Potency result in assay [1], in assay [3] and in [8] was “inactive” each time. Moreover, the Potency was 19.5 µM (active) in assay [2]; 21.9 µM (active) in [6]; 24.5 µM (active) in assay [7]; 24.5 µM (active) in [9]; 24.5 µM (active) in assay [10]. Further, the compound was called inactive in assay [4]. Besides, the max response in [5] is 12%.
For the compound `CC(C)Oc1ccccc1O`, the Potency entry in assay [1], in assay [2], in assay [3], in assay [6], in assay [7] and in [9] was “inactive” throughout. In addition, in assay [10], the Potency entry was “inactive”. Besides, the compound was classed as inactive in [4]. The max response in [5] is 2.84%.
On to `CC(C(=O)O)c1ccc2c(c1)Cc1cccnc1O2` (stereo not given), for which the Potency result in assay [1], in assay [2], in assay [3], in assay [6], in assay [7] and in assay [8] was “inactive” each time. Moreover, the Potency entry in assay [9] and in assay [10] was “inactive” throughout. The call in assay [4] was inactive. For the same compound, in [5], the max response was 1.21%.
`CC(C)C/C=C(\C=O)c1ccccc1`: the Potency result in assay [1], in [2], in assay [3], in assay [6], in assay [7] and in [8] was “inactive” in each case. Besides, the Potency entry in [9] and in assay [10] was “inactive” throughout. For the same compound, the call in [4] was inactive. Further, the max response in assay [5] was 10%.
For the compound `CCOc1ccc(NC(C)=O)cc1N`, the Potency entry in assay [1], in assay [2], in [3], in [6], in [7] and in assay [8] was “inactive” throughout. In addition, the Potency entry in assay [9] and in assay [10] was “inactive” each time. The compound was classed as inactive in assay [4]. Also, in assay [5], the max response is 3.81%.
On to `CCCC(=O)OCc1ccccc1`, for which the Potency entry in assay [1], in assay [2], in assay [3], in [6], in assay [7] and in assay [9] was “inactive” throughout. The Potency result in assay [10] is “inactive”. Further, the outcome in assay [4] was inactive. The max response in assay [5] is 5.95%.
For the compound `Cc1nc(C)c(C)nc1C`, the Potency result in assay [1], in [2], in assay [3], in assay [7], in assay [8] and in assay [9] was “inactive” throughout. The Potency entry in [10] was “inactive”. Besides, the compound was called inactive in assay [4]. For the same compound, the max response in assay [5] was -5.51%.
As to `C/C(=C(\CCO)SS/C(CCO)=C(\C)N(C=O)Cc1cnc(C)nc1N)N(C=O)Cc1cnc(C)nc1N`, the Potency entry in assay [1], in [2], in assay [3], in assay [6], in assay [7] and in assay [8] was “inactive” each time. Also, the Potency entry in assay [9] and in [10] was “inactive” in each case. Further, in [4], the call was inactive.
On to `Clc1cc(Cl)c2c(c1)N=C1CCCCCN1C2`, for which the Potency entry in assay [1], in assay [2], in [7], in assay [8], in assay [9] and in [10] was “inactive” each time. Moreover, the Potency in assay [3] was 21.3 µM (active); in [5], 23.9 µM (active). In assay [4], the compound was classed as inactive.
With `NC(=O)c1ccccc1`, the Potency entry in [1], in assay [2], in assay [3], in [7], in assay [8] and in assay [9] was “inactive” each time. The Potency entry in assay [10] was “inactive”. In addition, the result in assay [4] was inactive. Besides, the max response in [5] was 1.7%.
For the compound `CCCCCCCCCCCCN1CCOCC1`, the Potency result in [1], in [2], in assay [3], in assay [7], in assay [8] and in assay [9] was “inactive” throughout. Moreover, the Potency entry in assay [10] is “inactive”. Further, the compound was called inactive in assay [4]. Moreover, the max response in assay [5] is 4.57%.
Turning to `CCCCCCCCCCCCCCCCCCCl`, the activity change, negative = cytotoxic in assay [1] is 2.37% [at 6.97 µM]. Further, the cytotoxicity increase is -1.51% [at 6.97 µM] in [2], -7.85% [at 6.97 µM] in assay [7] and -13.3% [at 6.97 µM] in assay [10]. The activity change, negative = cytotoxicity in assay [3] is 3.04% [at 6.97 µM]. In [4], the viability change, negative = cytotoxic is -0.0977% [at 6.97 µM]. Besides, the max response in [5] is 5.75%. Further, in assay [6], the activity change was 2.36% [at 6.97 µM, hits give high values]. In addition, in [9], the cytotoxicity is -10.6% [at 6.97 µM].
As to `CCOC(=O)CC(O)(CC(=O)OCC)C(=O)OCC`, the Potency entry in assay [1], in [2], in [3], in assay [6], in [7] and in [8] was “inactive” each time. Further, the Potency entry in assay [9] and in assay [10] was “inactive” in each case. For the same compound, the result in assay [4] was inactive.
`Nc1cccc2c(=O)[nH][nH]c(=O)c12`: the Potency entry in assay [1], in assay [2], in [3], in assay [6], in assay [7] and in assay [8] was “inactive” throughout. Further, the Potency result in assay [9] and in [10] was “inactive” each time. In addition, the call in assay [4] was inactive.
With `COC=O`, the activity change, negative = cytotoxic in assay [1] is 0.3% [at 6.97 µM]. Moreover, the cytotoxicity increase in [2] was -12.8% [at 6.97 µM]; in assay [7], -4.94% [at 6.97 µM]; in assay [10], -7.18% [at 6.97 µM]. In addition, the activity change, negative = cytotoxicity in [3] was 11.7% [at 6.97 µM]. Further, the viability change, negative = cytotoxic in [4] is 6.21% [at 6.97 µM]. Besides, the max response in assay [5] was 19.4%. Further, in assay [9], the cytotoxicity is -6.04% [at 6.97 µM].
For `Cc1c(N=C=O)cccc1N=C=O`, the Potency result in assay [1], in assay [2], in [3] and in assay [7] was “inactive” each time. For the same compound, in assay [4], the compound was classed as inactive. For the same compound, the max response in assay [5] is 2.75%.
`CCCCOC(=O)CC#N`: the Potency result in [1], in assay [2], in assay [3], in assay [7], in assay [8] and in assay [9] was “inactive” throughout. Also, the Potency result in assay [10] is “inactive”. In addition, the compound was classed as inactive in [4]. Moreover, the max response in [5] is 7.32%.
For the compound `CCCCC(CC)COCCC#N` (stereo not given), the Potency result in assay [1], in assay [2], in assay [3], in assay [7], in assay [9] and in assay [10] was “inactive” in each case. For the same compound, the call in [4] was inactive. For the same compound, the max response in [5] was 12.6%.
Take `OCCCO`: the Potency result in [1], in [2], in [3], in [7], in assay [9] and in [10] was “inactive” in each case. In assay [4], the compound was called inactive. Also, the max response in assay [5] was 16.2%.
With `O=[N+]([O-])c1ccccc1CCO`, the Potency entry in [1], in [2], in assay [3], in assay [7], in assay [8] and in assay [9] was “inactive” throughout. Also, the Potency entry in assay [10] is “inactive”. Also, the result in [4] was inactive. In [5], the max response was 16.6%.
In the case of `O=C(O)c1ccc2cc(O)ccc2c1`, the Potency result in assay [1], in [2], in [3], in assay [7], in assay [8] and in [9] was “inactive” throughout. Moreover, the Potency result in [10] is “inactive”. For the same compound, in [4], the result was inactive. The max response in assay [5] is -17.3%.
Regarding `Cc1ccc2ccccc2c1[N+](=O)[O-]`, the Potency result in [1], in assay [2], in assay [3], in [7], in [8] and in assay [9] was “inactive” each time. Besides, the Potency entry in [10] was “inactive”. For the same compound, the call in assay [4] was inactive. Also, the max response in assay [5] was 5.94%.
For the compound `CC(=O)S[C@H](C(=O)N[C@H]1Cc2ccccc2[C@H]2CCC[C@@H](C(=O)O)N2C1=O)C(C)C`, the Potency entry in [1], in assay [2], in assay [3], in [7], in [8] and in assay [9] was “inactive” each time. Further, the Potency entry in assay [10] is “inactive”. Moreover, the compound was classed as inactive in assay [4]. The max response in assay [5] is 16.8%.
